In the supplement of paper PMC3545927:
The other results are listed elsewhere or left out. No count for the full screen is at hand.

Biological target: furin, P09958
Assay: furin cleavage Z-score vs untreated control; higher = more cleavage, active = 3.5 or more, inactive = 1 or less, 8 variable residues between constant flanks
Method: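 Multiplexed peptide-cDNA fusion cleavage assay. 8-mer variable peptides flanked by constant Cys-Ala (N-term) and Ala-Gly-Asn-Ala-Ser-Ala-Ser-Ala (C-term) and conjugated to a cDNA oligonucleotide were bead-immobilised via the N-terminus. They were treated with purified furin at a 1:10 enzyme:substrate ratio in 50 mM HEPES pH 7.5, 1 mM CaCl2, 100 mM NaCl for 7.5, 15 or 30 min. Released cDNA was counted by next-generation sequencing, and log counts versus no-furin controls were lowess-adjusted and converted to robust Z-scores.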

Chain of furin, P09958 (P09958 whole entry): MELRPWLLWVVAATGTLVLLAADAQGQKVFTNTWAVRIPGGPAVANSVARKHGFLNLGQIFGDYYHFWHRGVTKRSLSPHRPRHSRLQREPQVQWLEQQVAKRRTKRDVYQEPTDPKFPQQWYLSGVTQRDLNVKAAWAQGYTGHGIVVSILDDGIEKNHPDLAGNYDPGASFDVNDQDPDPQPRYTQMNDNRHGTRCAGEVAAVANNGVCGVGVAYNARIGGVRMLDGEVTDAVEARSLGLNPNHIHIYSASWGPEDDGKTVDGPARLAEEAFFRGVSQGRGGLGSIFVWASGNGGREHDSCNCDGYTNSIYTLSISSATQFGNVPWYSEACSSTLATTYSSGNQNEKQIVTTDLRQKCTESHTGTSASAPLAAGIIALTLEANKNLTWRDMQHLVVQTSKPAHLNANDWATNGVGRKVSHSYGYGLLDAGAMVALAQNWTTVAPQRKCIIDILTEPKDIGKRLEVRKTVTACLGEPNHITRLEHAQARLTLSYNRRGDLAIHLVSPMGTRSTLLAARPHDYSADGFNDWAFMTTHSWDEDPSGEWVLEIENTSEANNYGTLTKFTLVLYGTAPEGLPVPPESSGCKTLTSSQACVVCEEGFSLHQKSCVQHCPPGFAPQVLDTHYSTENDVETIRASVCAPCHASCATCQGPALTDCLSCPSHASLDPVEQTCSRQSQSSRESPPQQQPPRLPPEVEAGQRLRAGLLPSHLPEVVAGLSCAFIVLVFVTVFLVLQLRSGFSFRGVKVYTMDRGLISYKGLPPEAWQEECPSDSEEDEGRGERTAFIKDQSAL

## CAMEECSQYLAGNASASA [HC1749]
7.5 min
  furin cleavage Z-score: 0.871 (inactive)
15 min
  furin cleavage Z-score: 2.54
30 min
  furin cleavage Z-score: 0.195 (inactive)

## CAPVVVGTTDAGNASASA [HC417]
7.5 min
  furin cleavage Z-score: -0.513 (inactive)
15 min
  furin cleavage Z-score: 0.318 (inactive)
30 min
  furin cleavage Z-score: -0.373 (inactive)

## CAEVVTSVWVAGNASASA [HC2210]
7.5 min
  furin cleavage Z-score: -1.35 (inactive)
15 min
  furin cleavage Z-score: -0.635 (inactive)
30 min
  furin cleavage Z-score: 0.276 (inactive)

## CARPRRDSAGAGNASASA [FS-2500]
7.5 min
  furin cleavage Z-score: 0.906 (inactive)
15 min
  furin cleavage Z-score: -0.366 (inactive)
30 min
  furin cleavage Z-score: 0.714 (inactive)

## CARPRRDAEPAGNASASA [FS-1762]
7.5 min
  furin cleavage Z-score: 10.8 (active)
15 min
  furin cleavage Z-score: 12.9 (active)
30 min
  furin cleavage Z-score: 9.93 (active)

## CARPRRDAAEAGNASASA [FS-2741]
7.5 min
  furin cleavage Z-score: 8.33 (active)
15 min
  furin cleavage Z-score: 11 (active)
30 min
  furin cleavage Z-score: 8.31 (active)

## CARPRRDCVAAGNASASA [FS-2440]
7.5 min
  furin cleavage Z-score: 5.46 (active)
15 min
  furin cleavage Z-score: 5.89 (active)
30 min
  furin cleavage Z-score: 6.25 (active)

## CARPRRLLQAAGNASASA [FS-2165]
7.5 min
  furin cleavage Z-score: -1.03 (inactive)
15 min
  furin cleavage Z-score: -0.941 (inactive)
30 min
  furin cleavage Z-score: -0.713 (inactive)

## CATKPCSGSWAGNASASA [HC1854]
7.5 min
  furin cleavage Z-score: -0.725 (inactive)
15 min
  furin cleavage Z-score: -0.656 (inactive)
30 min
  furin cleavage Z-score: -1.12 (inactive)

## CAEVTTPCSGAGNASASA [HC1970]
7.5 min
  furin cleavage Z-score: 0.193 (inactive)
15 min
  furin cleavage Z-score: -0.206 (inactive)
30 min
  furin cleavage Z-score: -0.0766 (inactive)

## CARARREALRAGNASASA [FS-2326]
7.5 min
  furin cleavage Z-score: 7.37 (active)
15 min
  furin cleavage Z-score: 9.91 (active)
30 min
  furin cleavage Z-score: 7.3 (active)

## CARRRRGALRAGNASASA [FS-2787]
7.5 min
  furin cleavage Z-score: 3.24
15 min
  furin cleavage Z-score: 5.07 (active)
30 min
  furin cleavage Z-score: 6.59 (active)

## CARRRRVVPEAGNASASA [FS-2082]
7.5 min
  furin cleavage Z-score: 1.92
15 min
  furin cleavage Z-score: 5.11 (active)
30 min
  furin cleavage Z-score: 6.08 (active)

## CARRRRGAPEAGNASASA [FS-2297]
7.5 min
  furin cleavage Z-score: 6.8 (active)
15 min
  furin cleavage Z-score: 6.5 (active)
30 min
  furin cleavage Z-score: 6.23 (active)

## CAVDVVCCSMAGNASASA [HC2110]
7.5 min
  furin cleavage Z-score: -1.67 (inactive)
15 min
  furin cleavage Z-score: -0.512 (inactive)
30 min
  furin cleavage Z-score: -0.588 (inactive)

## CAWRNRKKKTAGNASASA [FS-575]
7.5 min
  furin cleavage Z-score: -0.592 (inactive)
15 min
  furin cleavage Z-score: -0.739 (inactive)
30 min
  furin cleavage Z-score: -1.25 (inactive)

## CAGLVPRGSGAGNASASA [TR8]
7.5 min
  furin cleavage Z-score: -1.24 (inactive)
15 min
  furin cleavage Z-score: -1.44 (inactive)
30 min
  furin cleavage Z-score: -1.84 (inactive)

## CAMEECSFHLAGNASASA [HC1727]
7.5 min
  furin cleavage Z-score: 2.23
15 min
  furin cleavage Z-score: -1.03 (inactive)
30 min
  furin cleavage Z-score: 1.18

## CASYSWTGALAGNASASA [HC1372]
7.5 min
  furin cleavage Z-score: -0.915 (inactive)
15 min
  furin cleavage Z-score: -0.282 (inactive)
30 min
  furin cleavage Z-score: 0.0526 (inactive)

## CASGENLPYLAGNASASA [HC950]
7.5 min
  furin cleavage Z-score: -0.962 (inactive)
15 min
  furin cleavage Z-score: 0.134 (inactive)
30 min
  furin cleavage Z-score: -0.522 (inactive)

## CAVGGVYLLPAGNASASA [HC176]
7.5 min
  furin cleavage Z-score: 1.19
15 min
  furin cleavage Z-score: 0.0945 (inactive)
30 min
  furin cleavage Z-score: 0.538 (inactive)

## CARQQRDEETAGNASASA [FS-2401]
7.5 min
  furin cleavage Z-score: -0.691 (inactive)
15 min
  furin cleavage Z-score: -0.187 (inactive)
30 min
  furin cleavage Z-score: -3.21 (inactive)

## CARKRRANSLAGNASASA [FS-3194]
7.5 min
  furin cleavage Z-score: 6.54 (active)
15 min
  furin cleavage Z-score: 9.21 (active)
30 min
  furin cleavage Z-score: 5.81 (active)

## CARKFRSGLIAGNASASA [FS-2152]
7.5 min
  furin cleavage Z-score: -0.364 (inactive)
15 min
  furin cleavage Z-score: 0.099 (inactive)
30 min
  furin cleavage Z-score: -0.282 (inactive)

## CARPRRILNTAGNASASA [FS-2441]
7.5 min
  furin cleavage Z-score: -2.76 (inactive)
15 min
  furin cleavage Z-score: 0.234 (inactive)
30 min
  furin cleavage Z-score: 0.846 (inactive)

## CARKRRAVLTAGNASASA [FS-2971]
7.5 min
  furin cleavage Z-score: 8.83 (active)
15 min
  furin cleavage Z-score: 12.7 (active)
30 min
  furin cleavage Z-score: 10.3 (active)

## CASFRRAFLIAGNASASA [FS-2322]
7.5 min
  furin cleavage Z-score: -1.89 (inactive)
15 min
  furin cleavage Z-score: -0.15 (inactive)
30 min
  furin cleavage Z-score: -1.34 (inactive)

## CAKKRTVVLTAGNASASA [HC1325]
7.5 min
  furin cleavage Z-score: -0.725 (inactive)
15 min
  furin cleavage Z-score: -0.173 (inactive)
30 min
  furin cleavage Z-score: 0.000165 (inactive)

## CAEPDVAVLTAGNASASA [HC1243]
7.5 min
  furin cleavage Z-score: 0.073 (inactive)
15 min
  furin cleavage Z-score: 0.723 (inactive)
30 min
  furin cleavage Z-score: -1.2 (inactive)

## CAINALSNSLAGNASASA [HC1382]
7.5 min
  furin cleavage Z-score: -0.629 (inactive)
15 min
  furin cleavage Z-score: -0.0116 (inactive)
30 min
  furin cleavage Z-score: 0.458 (inactive)

## CARKRRNLETAGNASASA [FS-2700]
7.5 min
  furin cleavage Z-score: 7.71 (active)
15 min
  furin cleavage Z-score: 8.41 (active)
30 min
  furin cleavage Z-score: 8.69 (active)

## CARKRRALLIAGNASASA [FS-3258]
7.5 min
  furin cleavage Z-score: 5.47 (active)
15 min
  furin cleavage Z-score: 5.56 (active)
30 min
  furin cleavage Z-score: 8.18 (active)
